We go through 40 compounds from PubChem BioAssay AID2533 (National Center for Advancing Translational Sciences (NCATS), 2010).

Results filed as inconclusive are left out. Unmarked numbers belong to inactive results. Calls of active or inactive are those of the source. The call rests on the fitted dose curve; in most records, active means well fitted activation curve with a large enough effect; inconclusive means small, poorly fitted or top-dose-only effect; inactive means flat fitted curve, though single readings scatter.
Potency means the concentration at half of the fitted maximal effect.

This test deals with Pyruvate kinase PKM (Homo sapiens) (UniProt P14618). The test is described as follows: Confirmation Concentration-Response Assay for Activators of Human Muscle isoform 2 Pyruvate Kinase: for Probe SAR. Further: nearly all actives have a fitted effect of over 60% in size. On activity change, positive = activation: % of control where 0% means no effect. The note with it: purified PKM2, ATP generation, Kinase-Glo luminescence; series mostly up to 57.5 µM; activity change, positive = activation: at the top concentration. An excerpt: NIH Chemical Genomics Center [NCGC]
Pyruvate kinase PKM (Homo sapiens), sequence (P14618 whole entry, looked up, canonical isoform): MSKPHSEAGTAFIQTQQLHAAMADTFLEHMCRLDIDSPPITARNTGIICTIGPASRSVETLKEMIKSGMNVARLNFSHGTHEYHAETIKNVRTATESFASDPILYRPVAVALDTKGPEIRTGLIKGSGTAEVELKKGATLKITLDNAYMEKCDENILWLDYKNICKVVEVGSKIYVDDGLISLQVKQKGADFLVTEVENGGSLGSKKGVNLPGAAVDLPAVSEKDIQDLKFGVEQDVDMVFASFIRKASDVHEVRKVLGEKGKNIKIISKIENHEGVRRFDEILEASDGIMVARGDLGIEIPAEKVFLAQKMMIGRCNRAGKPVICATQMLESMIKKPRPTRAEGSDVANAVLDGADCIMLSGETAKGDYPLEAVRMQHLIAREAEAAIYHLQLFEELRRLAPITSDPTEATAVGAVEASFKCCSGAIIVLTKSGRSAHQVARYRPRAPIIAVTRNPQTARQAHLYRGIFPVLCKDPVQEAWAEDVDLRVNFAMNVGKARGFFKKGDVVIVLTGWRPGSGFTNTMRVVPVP
Matthew G. Vander Heiden, M.D., Ph.D. [Harvard Medical School, 77 Avenue Louis Pasteur, Boston, MA 02115]
Human pyruvate kinase muscle 2 (hPK-M2) enzyme was supplied as a highly purified (>95% pure) preparation from Harvard Medical School and assayed for its ability to generate ATP from ADP using phosphoenolpyruvate (PEP) as a substrate. ATP generation was detected in a coupled reaction by luciferase-mediated luminescence, an ATP-dependent process. […] The enzyme was assayed at an intermediate level of activity to screen for both inhibitors and activators.
NCGC Assay Protocol Summary:
Three uL of substrate mix (at r.t.) in assay buffer (50 mM Imidazole pH7.2, 50 mM KCl, 7 mM MgCl2, 0.01% Tween 20, 0.05% BSA) was dispensed into white solid bottom 1,536 well microtiter plates so that the final concentrations of substrates in the assay were 0.1 mM ADP and 0.5 mM PEP. 23 nL of compound were delivered by a pin tool and 1 uL of enzyme mix (final concentration of 0.1 nM) in assay buffer (4 degree Celsius) was added. Plates were incubated at room temperature for 1 hour. Two uL of detection mix (Kinase-Glo, Promega; at 4 degree Celsius protected from light) was added and luminescence read by a ViewLux (Perkin Elmer) at 1 second exposure/plate. Data were normalized to the uninhibited (column 3) and AC100 inhibition (no enzyme in column 2). To monitor activation, the first column contained a titration of the activator, NCGC00031955-03 (16-point 1:2 dilutions in duplicate starting at 57 uM) and the first 16 rows of column 4 contained 57 uM of NCGC00031955-03.
In general terms: Kinase-Glo reads ATP consumption through a luciferase reaction.
Regarding `Cc1ccc(NS(=O)(=O)c2ccc3c(c2)oc(=O)n3C)cc1C`, the Potency was 10.3 µM (active). On to `CC(=O)Nc1cccc(S(=O)(=O)N2CCN(S(=O)(=O)c3c(F)cccc3F)CC2)c1`, for which the Potency was 14.6 µM (active). Turning to `COc1ccc(Nc2c(-c3ccc(C)o3)nc3ccccn23)cc1`, the “activity change, positive = activation” value was 23.2%. Consider `O=C(O)c1ccccc1SC1=NS(=O)(=O)c2ccccc21`, for which the Potency is 32.6 µM [inhibitor] (active). Turning to `O=S1(=O)N=C(Oc2ccccc2)c2ccccc21`, the “activity change, positive = activation” value was 10.6%. On to `CN(C)c1cccc(S(=O)(=O)N2CCCN(S(=O)(=O)c3ccc4c(c3)OCCO4)CC2)c1`, for which the Potency is 0.163 µM (active).

For `COc1cccc(OC2=NS(=O)(=O)c3ccccc32)c1`, the “activity change, positive = activation” value was 8.76%. Regarding `O=[S+]1([O-])N=C(Oc2cccnc2)c2ccccc21`, the “activity change, positive = activation” value is 3.92%. With `COc1ccc(-c2nc3ccccn3c2Nc2ccccc2C)cc1`, the Potency is 14.6 µM (active).

Take `COc1cc(F)c(S(=O)(=O)N2CCN(S(=O)(=O)c3cccs3)CC2)c(F)c1`: the Potency was 0.0366 µM (active). In the case of `CC(=O)Nc1ccccc1OC1=N[S+](=O)([O-])c2ccccc21`, the “activity change, positive = activation” value was 2.62%. On the same count and under the same terms, in the case of `O=S1(=O)N=C(Oc2ccccc2Cl)c2ccccc21` it was 9.98%.

As for `Cc1ccc2nc(-c3ccc(C)o3)c(NC3CCCC3)n2c1`, the “activity change, positive = activation” value is 11.9%. Turning to `N#Cc1ccc(OC2=NS(=O)(=O)c3ccccc32)cc1`, the “activity change, positive = activation” value is 1.36%. In the case of `Cc1cc2c(s1)c1cnn(Cc3c(Cl)ccc(C)c3F)c(=O)c1n2C`, the Potency is 1.26 µM (active). As for `COc1ccc(NS(=O)(=O)c2ccccc2C(=O)O)cc1`, the “activity change, positive = activation” value is 3.55%.

Consider `COc1cc(F)c(S(=O)(=O)N2CCN(S(=O)(=O)c3ccco3)CC2)c(F)c1`, for which the Potency is 0.183 µM (active). As to `Cc1ccc(NS(=O)(=O)c2cc3c(cc2-c2ccco2)NC(=O)CO3)cc1C`, the Potency is 9.19 µM (active).

In the case of `Cc1ccc2nc(-c3ccco3)c(Nc3ccccc3)n2c1`, the “activity change, positive = activation” value was 8.77%. `Cc1cc(C)n2c(Nc3ccccc3)c(-c3ccc(C)o3)nc2n1`: the Potency is 16.3 µM (active). On the same count and under the same terms, to `Cc1ccc(NS(=O)(=O)c2ccc3c(c2)NC(=O)CO3)cc1C` belongs 20.6 µM (active).

Turning to `O=C1CCc2cc([S+](=O)([O-])Nc3ccc(N[S+](=O)([O-])c4ccc5c(c4)CCC(=O)N5)cc3)ccc2N1`, the “activity change, positive = activation” value is 1.69%. In the case of `O=S1(=O)N=C(Oc2ccccc2-c2ccccc2)c2ccccc21`, the “activity change, positive = activation” value is -14.7%. Consider `Fc1ccccc1-c1ccc(-c2nc3ccc(Cl)cn3c2Nc2ccc(Cl)cc2)o1`, for which the “activity change, positive = activation” value was 0.0036%. For the compound `COc1cc(F)c(S(=O)(=O)N2CCN(S(=O)(=O)c3ccc(NC(C)=O)cc3)CC2)c(F)c1`, the Potency is 13 µM (active). Consider `O=C1CCc2cc(S(=O)(=O)Nc3ccccc3-c3ccccc3)ccc2N1`, for which the “activity change, positive = activation” value was 16.8%. The same measure, in the same setting: in the case of `O=C1c2ccccc2C(=O)N1Cc1ccccn1` it was -5.16%. Still for that read-out and setting: to `N#Cc1ccccc1OC1=NS(=O)(=O)c2ccccc21` belongs 5.45%. In the case of `O=C1c2ccccc2C(=O)N1c1cncc2ccccc12`, the “activity change, positive = activation” value is 11.1%.

Consider `Cc1ccn2c(NCc3ccco3)c(-c3ccccc3)nc2c1`, for which the “activity change, positive = activation” value is -5.8%. In the case of `Cc1ccc(NS(=O)(=O)c2ccc3c(c2)N(C)CCO3)cc1C`, the Potency is 18.3 µM (active).

Consider `CCNc1cccc(S(=O)(=O)N2CCCN(S(=O)(=O)c3ccc4c(c3)OCCO4)CC2)c1`, for which the Potency is 0.206 µM (active). Still for that read-out and setting: in the case of `O=C1CCc2cc(S(=O)(=O)Nc3cccc(Br)c3)ccc2N1` it was 0.259 µM (active). As to `Cc1ccc(NS(=O)(=O)c2cc3c(cc2Br)NC(=O)CO3)cc1C`, the Potency is 18.3 µM (active).

Regarding `O=S1(=O)N=C(Oc2ccc(Br)cc2)c2ccccc21`, the “activity change, positive = activation” value was 1.34%. Consider `Cc1ccc(NS(=O)(=O)c2cccc(Cl)c2)cc1C`, for which the Potency was 16.3 µM (active). On to `O=S(=O)(c1cccc(O)c1)N1CCN(S(=O)(=O)c2c(F)cccc2F)CC1`, for which the Potency is 0.58 µM (active). Regarding `O=C1c2ccccc2C(=O)N1c1ccc2ncccc2c1`, the “activity change, positive = activation” value was 5.12%. For the compound `Nc1cc(S(=O)(=O)N2CCN(S(=O)(=O)c3ccc4c(c3)OCCO4)CC2)ccn1`, the Potency was 3.26 µM (active). Consider `COc1cccc(NS(=O)(=O)c2ccc3c(c2)CCC(=O)N3)c1`, for which the Potency was 5.17 µM (active).
